According to PubChem BioAssay (EPA / NIEHS):
“And” between values parts separate entries of the source, which are not always exact repeats. Identical values can stand only once. Records with an inconclusive call do not appear. The source holds several records for some structures; these can differ, active in one and inactive in another. The source made the active and inactive calls. Rule for the calls: active = hit-call score of the fitted dose curve at least 0.9, where 1 is the maximum; inconclusive = response in the unintended direction; inactive = score below 0.9.

Assay: TOX21_p53_BLA_p3_viability: Viability Assessment in the Tox21 HCT-116 p53 Agonism Beta-lactamase Assay, Phase 3 (AID 2283593);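 note: cells exposed to compound for 16 h before reading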
Procedure, shortened: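 HCT116 cells, 4000/well, dosed 5 h after plating by pin transfer (217-fold dilution from DMSO stock) and incubated 16 h at 37C, 5% CO2. Viability read as ATP luminescence with CellTiter-Glo after 30 min at room temperature.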

SMILES | outcome | AC50
C/C=C(\C)C(=O)OCCc1ccccc1 | inactive | –
C#CC(C)(O)CC(C)C (stereo unspecified) | inactive | –
C=C(CC(=O)O)C(=O)O | inactive | –
Brc1ccc(Br)c(Br)c1 | inactive | –
Cc1cc(C)nc(NS(=O)(=O)c2ccc(N)cc2)n1 | inactive | –
Cc1[nH]c(=O)c(C#N)cc1-c1ccncc1 | inactive | –
IC(I)I | inactive | –
COc1ccc(CCN2CCC(Nc3nc4ccccc4n3Cc3ccc(F)cc3)CC2)cc1 | inactive | 15.2 µM (active)
CC1C2CC(CC2C2CCCC(O)C2)C1(C)C (stereo unspecified) | inactive | –
CCCCC(CC)COC(=O)c1ccc(O)cc1 (stereo unspecified) | inactive | 84.1 µM (active)
CC(C)=CCCC(C)CCOC=O (stereo unspecified) | – | 39.7 µM (active)
COC(=O)C=C(C)CCC=C(C)C | inactive | –
CC1(C)C2=CCCC(C)(C)[C@]23CC[C@H]1C3 | inactive | –
CCOC(=O)COC(=O)c1cc(Oc2ccc(C(F)(F)F)cc2Cl)ccc1[N+](=O)[O-] | inactive | –
CCOC(=O)C1OC1c1ccccc1 (stereo unspecified) | inactive | –
CCOC(=O)c1ccc(N)cc1 | inactive | –
O=c1[nH]c(=O)c2cn[nH]c2[nH]1 | inactive | –
CCCCCC(C=O)=Cc1ccccc1 | inactive | –
CC(Oc1cc(Cl)ccc1Cl)C(=O)O (stereo unspecified) | inactive | –
O=C1c2ccccc2C(=O)c2c(O)ccc(O)c21 | inactive | –
O=[N+]([O-])c1ccc(O)cc1C(F)(F)F | inactive | –
COc1ccc(CCC(C)=O)cc1 | inactive | –
CC(C)(C)CC(C)(C)c1ccc(OCCOCC[N+](C)(C)Cc2ccccc2)cc1 | – | 60.7 µM (active) and 23 µM (active)
CCCC1O[C@@H]2C[C@H]3[C@@H]4CCC5=CC(=O)C=C[C@]5(C)[C@H]4[C@@H](O)C[C@]3(C)[C@]2(C(=O)CO)O1 (stereo partly specified) | inactive | –
